Experiment [1] is described as follows: viability loss in pontine glioma line – cell-based, JHH-DIPG-1, MIPE4.0, CellTiter-Glo, qHTS, dose response (AID 1347062; cut-off not given, nearly all actives have AC50 up to about 27 µM). Particulars: JHH-DIPG-1 viability, CellTiter-Glo ATP luminescence. (Cellular ATP, detected with luciferase, serves as a proxy for viable cell number.)
Experiment [2] is described as follows: viability loss in pontine glioma line – cell-based, SU-DIPG-XIII, MIPE5.0, CellTiter-Glo, qHTS, dose response (AID 1347064; cut-off not given, nearly all actives have AC50 up to about 23 µM). Particulars: CellTiter-Glo ATP luminescence.
Experiment [3] is described as follows: viability loss in pontine glioma line – cell-based, SU-DIPG-XXV, MIPE5.0, CellTiter-Glo, qHTS, dose response (AID 1347065; cut-off not given, nearly all actives have AC50 up to about 26 µM;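 further: cells exposed to compound for 48 hours before ATP readout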). Particulars: CellTiter-Glo ATP luminescence.
The nature of experiment [4]: growth inhibition of DIPG cells – cell-based, MIPE4.0 library, CellTiter-Glo luminescence, qHTS (AID 1347066; cut-off not given, nearly all actives have AC50 up to about 30 µM;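 further: cells exposed to compound for 48 hours before readout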). Particulars: SU-DIPG-VI viability, CellTiter-Glo ATP luminescence.
Experiment [5] can be described thus: JHH-DIPG-1 glioma cell viability, MIPE5.0 library, CellTiter-Glo luminescence, qHTS (AID 1347067; cut-off not given, nearly all actives have AC50 up to about 26 µM;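 further: cells exposed to compound for 48 hours before readout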). Particulars: JHH-DIPG-1 glioma viability, CellTiter-Glo ATP luminescence.
Experiment [6] in a line: compounds altering viability of human ES cells (AID 493140; call rule not given here;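 further: cells exposed to compounds for four days before counting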). Particulars: human embryonic stem cell survival screen; stronger effect = higher value.
Experiment [7] addresses Mitogen-activated protein kinase 7 (Homo sapiens) (UniProt Q13164). In words: Gal4-ERK5 driven luciferase induction – cell-based, HTS, primary screen (AID 1508626;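 active means luciferase signal above three times the same-plate solvent-only control wells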;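 further: luciferase driven by Gal4-ERK5 fusion binding five Gal4 sites before minimal TATA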). Particulars: HeLa Gal4-ERK5 transactivation, 18 h, at 5 µM, stronger effect = higher value.
A short description of experiment [8]: compounds altering HSF1 focus formation in cells – imaging, Selleck Cancer Library (AID 1347162; in the data active means plate-normalised HSF1 focus index below about 0.46). Particulars: human cells, HSF1 nuclear foci imaging, at 10 µM; SSMD: measured here: HSF1 foci SSMD mean; cell count: measured here: cell number; plate-normalised HSF1 focus index: stronger effect = lower value.
The nature of experiment [9]: growth inhibition, single agent or in combination, cell-based, chromothripsis tumors, cisplatin or BGB combos (AID 1671449).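 Further: cells exposed for 96 hours; 0% = vehicle DMSO and 100% = killing by high DMSO.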 Particulars: LFS_MB_P medulloblastoma cells.
A short description of experiment [10]: growth inhibition, single agent and combos, cell-based, chromothripsis tumors, cisplatin or BGB combos (AID 1671450).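 Further: cells exposed to compound for four days; 0% = vehicle DMSO and 100% = cell killing by high DMSO.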 Particulars: HDN33 neuroblastoma cells, stronger effect = higher value.
Experiment [11] is described as follows: growth inhibition, single agents and combos, ICB984, cell-based, cisplatin or BGB combos, synergistic combos for chromothripsis tumors (AID 1671451; call rule not given here;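 further: cells exposed for 96 hours before readout; 0% = vehicle DMSO and 100% = killing by high DMSO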). Particulars: ICB984 medulloblastoma cells, drug combinations, stronger effect = higher value.
Experiment [12] is described as follows: growth inhibition, single agents and combos, HTB85, cell-based, BGB or cisplatin IC20 combos, synergistic combos for chromothripsis tumors (AID 1671453).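 Further: cells exposed for 96 hours before readout; 0% = vehicle DMSO and 100% = high DMSO killing control.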 Particulars: HTB85 osteosarcoma cells, drug combinations, stronger effect = higher value.
Experiment [13] in a line: growth inhibition, MDA-MB-436, cell-based, BGB or cisplatin combos, synergistic combos for chromothripsis tumors (AID 1671458; call rule not given here;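 further: cells exposed for 96 hours; 0% = vehicle DMSO and 100% = killing by high DMSO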). Particulars: MDA-MB-436 breast carcinoma growth inhibition, drug combinations, stronger effect = higher value.
Experiment [14] can be described thus: BT084 cell growth, single and combined drugs, ICGC_MB145, cisplatin and BGB IC40 combos (AID 1671461).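 Further: cells exposed to drugs for 96 hours; 0% = vehicle DMSO and 100% = high DMSO full killing control.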 Particulars: BT084 medulloblastoma cells, drug combinations, stronger effect = higher value.
A short description of experiment [15]: RCMB18 cell growth, single agent and combined, cisplatin and BGB IC40 combos (AID 1671462).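 Further: cells exposed to compound for four days.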 Particulars: RCMB18 medulloblastoma cells, stronger effect = higher value.
Experiment [16] in a line: CRL1545 cell growth, single agent and combined, cisplatin and BGB IC20 combos (AID 1671464).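 Further: cells exposed to compound for 96 hours before readout; 0% = vehicle DMSO and 100% = high DMSO killing control.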 Particulars: CRL1545 osteosarcoma cells, stronger effect = higher value.
The mark [17] stands for this setting: measured here: with BGB IC20 combination, at 0.5 µM.
[18] abbreviates: measured here: with cisplatin IC20 combination, at 0.5 µM.

Where “and” joins values, the source holds several entries; their conditions need not be identical. Equal entries are not always repeated. Results filed as inconclusive are left out. Calls of active or inactive are those of the source. Unless noted, no stated cut-off is given here; in the data, active means inhibition above about 80%; inactive means the rest.

Mitogen-activated protein kinase 7 (Homo sapiens), sequence (Q13164 whole entry, looked up, the tested form may be a part): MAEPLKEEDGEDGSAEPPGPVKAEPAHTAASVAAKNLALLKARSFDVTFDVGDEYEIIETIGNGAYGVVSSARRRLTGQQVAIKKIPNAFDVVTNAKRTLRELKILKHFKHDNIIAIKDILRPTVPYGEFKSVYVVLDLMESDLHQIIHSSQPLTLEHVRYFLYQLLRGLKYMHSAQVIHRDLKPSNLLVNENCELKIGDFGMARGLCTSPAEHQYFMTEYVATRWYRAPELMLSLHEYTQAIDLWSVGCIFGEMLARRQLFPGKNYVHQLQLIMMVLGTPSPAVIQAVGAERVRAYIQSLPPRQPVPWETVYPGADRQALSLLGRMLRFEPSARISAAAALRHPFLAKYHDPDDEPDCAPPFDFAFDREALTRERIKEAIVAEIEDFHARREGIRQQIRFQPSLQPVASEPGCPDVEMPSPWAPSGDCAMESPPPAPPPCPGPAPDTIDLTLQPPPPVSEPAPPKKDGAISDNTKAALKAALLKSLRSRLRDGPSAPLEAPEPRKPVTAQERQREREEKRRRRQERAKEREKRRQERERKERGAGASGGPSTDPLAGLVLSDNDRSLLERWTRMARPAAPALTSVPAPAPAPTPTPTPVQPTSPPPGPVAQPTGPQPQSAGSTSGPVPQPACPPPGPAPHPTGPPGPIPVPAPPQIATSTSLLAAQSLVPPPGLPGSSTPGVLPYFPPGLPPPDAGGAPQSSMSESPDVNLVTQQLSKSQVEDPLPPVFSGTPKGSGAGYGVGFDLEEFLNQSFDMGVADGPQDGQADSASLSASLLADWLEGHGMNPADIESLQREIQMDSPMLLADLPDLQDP

As to `CCOCC(O)COc1ccc(NC(=O)CC[S+](C)C)cc1` (centres undefined), the compound was classed as inactive in [1], in experiment [2], in experiment [3], in experiment [4] and in [5].

Turning to `NC(=O)c1cc[n+](CC2=C(C(=O)[O-])N3C(=O)[C@@H](NC(=O)Cc4cccs4)[C@H]3SC2)cc1`, in [6], the survival is 16 (inactive).

With `CC1=C(C/C=C(\C)CCC[C@H](C)CCC[C@H](C)CCCC(C)C)C(=O)c2ccccc2C1=O`, the luciferase signal in experiment [7] was 156 AU (inactive).

Regarding `CNCc1ccccc1`, the luciferase signal in experiment [7] was 56 AU (inactive).

With `O=C(Nc1ccc(C(=O)O)c(O)c1)c1ccccc1`, the luciferase signal in experiment [7] was 48 AU (inactive).

The term inhibition denotes the change of the read-out against control, counted positive when it falls. Regarding `Nc1nc(Cl)nc2c1ncn2[C@@H]1O[C@H](CO)[C@@H](O)[C@@H]1F`, the result in [1] was inactive. Besides, the SSMD in experiment [8] was -4.45. The compound further yielded a cell count in [8] of 7490. Moreover, the plate-normalised HSF1 focus index in [8] was 0.84 (inactive). For the same compound, the inhibition is -3.9% (inactive) and -14.3% (inactive) in [9] (at 0.5 µM, stronger effect = higher value); -8.83% and 6.96% in [9] (measured here: combination with BGB IC20, at 0.005 µM); -20.3% and 1.78% in experiment [9] (measured here: combination with BGB IC40, at 0.005 µM); -15.7% and -36.2% in [9] (measured here: combination with BGB IC40, at 0.05 µM); -5.98% and 57.4% in experiment [9] (measured here: combination with cisplatin, at 0.5 µM, stronger effect = higher value); 71.4% and 96.1% in experiment [9] (measured here: combination with cisplatin, at 5 µM, stronger effect = higher value). For the same compound, the inhibition was 93.3% and 87.1% in [10] (BGB combo, at 5 µM); 73.2% (inactive) and 66.1% (inactive) in [10] (at 0.5 µM); 95.5% and 89.7% in experiment [10] (cisplatin combo, at 5 µM); 77.5% and 72.5% in experiment [10] (setting [17]); 73.9% and 60.5% in [10] (setting [18]); 90.8% and 89.8% in experiment [10] (single agent, at 5 µM). The inhibition was -17.9% and 1.1% in experiment [11] (BGB IC20 combo, at 0.005 µM); -37% and -3.72% in experiment [11] (BGB IC40 combo, at 0.005 µM); 35.1% and 25% in [11] (BGB IC40 combo, at 0.05 µM); -24.6% (inactive) and -23.6% (inactive) in experiment [11] (at 0.5 µM); 35.1% and 22.3% in [11] (cisplatin combo, at 0.05 µM); -35.6% and 1.18% in [11] (cisplatin combo, at 0.5 µM). Besides, the inhibition in [11] (cisplatin combo, at 5 µM) was 0.299% and -46.4%; in experiment [11] (measured here: 5 uM single agent, at 5 µM), -18.8% and -11.5%; in experiment [12] (at 0.5 µM), 75.4% (inactive) and 77.9% (inactive); in experiment [12] (measured here: with BGB IC20, at 0.5 µM), 66.7% and 73.9%; in experiment [12] (measured here: with BGB IC20, at 5 µM) it was 95.1% and 90.7%; in experiment [12] (measured here: with cisplatin IC20, at 0.5 µM), 78% and 76.7%. Further, the inhibition in [12] (measured here: with cisplatin IC20, at 5 µM) was 97.1% and 95.9%; in [12] (single agent, at 5 µM), 96.4%; in experiment [13] (at 0.5 µM) it was 45.3% (inactive) and 53.2% (inactive); in [13] (measured here: BGB combination, at 0.5 µM), 39.5% and 52%; in [13] (measured here: BGB combination, at 5 µM), 65.6% and 67.5%; in [13] (measured here: cisplatin combination, at 0.5 µM), 40.6% and 46.8%. Further, the inhibition was 87% and 90.6% in [13] (measured here: cisplatin combination, at 5 µM); 25.8% (inactive) and 24.8% (inactive) in [14] (at 0.5 µM); 61.9% and 62.5% in experiment [14] (cisplatin combination, at 0.5 µM); 70.1% and 80% in experiment [14] (cisplatin combination, at 5 µM); -13.2% and 17.9% in experiment [14] (measured here: BGB IC40 combination 0.05 uM, at 0.05 µM); -3.16% and -6.18% in experiment [14] (single agent, at 5 µM). Besides, the inhibition was 16.9% (inactive) and 18.5% (inactive) in experiment [15] (at 0.5 µM); 84.3% and 94.2% in [15] (cisplatin combo, at 5 µM); -16.1% and -7.68% in [15] (measured here: BGB IC40 combination, at 0.05 µM); 83.1% and 66% in experiment [15] (measured here: combination with cisplatin, at 0.5 µM); 9.06% and 45.4% in experiment [15] (single agent, at 5 µM); 7.42% (inactive) and 10.4% (inactive) in experiment [16] (at 0.5 µM). Further, the inhibition in experiment [16] (setting [17]) was 24% and 34.6%; in experiment [16] (setting [18]), -0.869% and -3.42%; in experiment [16] (single agent, at 0.05 µM) it was 30.6% and -23.9%; in [16] (single agent, at 5 µM), 97.1% and 92.1%.

For the compound `CC[C@@H](CO)NCCN[C@@H](CC)CO`, the luciferase signal in [7] was 40 AU (inactive).

Turning to `COc1cc(N)c(Cl)cc1C(=O)NC1CCN(CCCOc2ccc(F)cc2)CC1OC` (centres undefined), in experiment [6], the survival is 0.75 (inactive).

Consider `CC(O)(P(=O)(O)O)P(=O)(O)O`, for which the survival in [6] was 4.67 (inactive). Besides, the luciferase signal in experiment [7] is 48 AU (inactive).

In the case of `NCCNCCNCCN`, in experiment [7], the luciferase signal was 64 AU (inactive).

For the compound `OC1C(O)C(O)C(O)C(O)C1O` (centres undefined), in [7], the luciferase signal was 40 AU (inactive).

Consider `NC(=O)CCCCC1CCSS1` (centres undefined), for which, in experiment [7], the luciferase signal is 44 AU (inactive).

As to `CCOC(=O)c1ccc(O)cc1`, the luciferase signal in experiment [7] was 64 AU (inactive).

For the compound `OCCc1ccccc1`, the luciferase signal in experiment [7] is 108 AU (inactive).

On to `COc1cc(C(=O)NCCCCCC(=O)O)cc(OC)c1OC`, for which, in experiment [7], the luciferase signal is 36 AU (inactive).

Source of the values: PubChem BioAssay.
